Results filed as inconclusive are left out. A number with no mark means an inactive call. Calls of active or inactive are those of the source. Calls follow the shape of the dose curve; as a rule, active = well fitted inhibition curve with a large enough effect; inconclusive = small, poorly fitted or top-dose-only effect; inactive = flat fitted curve, though single readings scatter.
Tested on: not listed separately
Test: Drug repurposing screens with cells derived from glioblastoma tumor samples (AID 1345199); also: nearly all actives have a fitted effect of over 40% in size
Conditions: GBM patient neurospheres viability, ATP luminescence, 48 h; at 46.1 µM (top of the series); tumour line C
Procedure, shortened: (§1)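 Four patient lines of CD133+ GBM neurospheres were screened at several concentrations; hits were retested in those lines plus three slower-growing GBM lines, using 48-hour treatment and ATP-based viability.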
% is scaled to controls: 0 for no effect and ±100 for the full control effect.

SMILES	activity, negative = cell killing [%]
CC[C@H]1NC(=O)[C@@H](NC(=O)c2ncccc2O)[C@@H](C)OC(=O)[C@H](c2ccccc2)NC(=O)[C@@H]2CC(=O)CCN2C(=O)[C@H](Cc2ccccc2)N(C)C(=O)[C@@H]2CCCN2C1=O	-11
CC1CC(O)CC(C)(C)C1 (centres undefined)	-22
C[Se]CC[C@H](N)C(=O)O	-22.8
COc1ccc(/C=C/C(=O)O)cc1	9.31
Cc1ncc(C[n+]2csc(CCOP(=O)(O)OP(=O)(O)O)c2C)c(N)n1	18.5
CC/C=C\C/C=C\C/C=C\C/C=C\C/C=C\C/C=C\CCC(=O)O	-20.7
CN1C(C(=O)Nc2ccccn2)C(=O)c2sc(Cl)cc2S1(=O)=O (centres undefined)	-4.03
S=C1SCN(Cc2ccccc2)CN1Cc1ccccc1	-9.54
CCCCCCCCCCCC(=O)OC[C@@H](O)C1OC[C@H](O)[C@H]1O (some centres undefined)	-22.6
Cc1cccc(Nc2ncccc2C(=O)O)c1C	-27.1
O=C(/C=C/c1cccc(F)c1)NC1CC1	-17.9
O=C(O)COc1ccc(CCNS(=O)(=O)c2ccccc2)s1	-21.9
NC(=O)[C@H]1O[C@@H](O)[C@H](O)[C@@H](O)[C@@H]1O	-23.5
CCc1ncnc2cc(OC)c(OC)cc12	-14.3
CO/N=C(\C(=O)N[C@@H]1C(=O)N2C(C(=O)O)=C(CSC(=O)c3ccco3)CS[C@H]12)c1csc(N)n1	-21.7
CC/C=C\C/C=C\C/C=C\C/C=C\C/C=C\CCCC(=O)O	-8.93
CCOC(=O)[C@H](CS)NCCN[C@@H](CS)C(=O)OCC	-15.5
NC(Cc1ccccc1)C(=O)O (centres undefined)	-12.6

SMILES	activity, negative = cell killing [%]
CO/N=C(\C(=O)N[C@@H]1C(=O)N2C(C(=O)[O-])=C(C[n+]3ccc(N)n3CCO)CS[C@H]12)c1csc(N)n1	-25.8
C(=C\c1ccncc1)/c1ccccc1	-11.5
CCCCCCCCCCCCCCCCCCCCCC(=O)Nc1ccn([C@@H]2O[C@H](CO)[C@@H](O)[C@@H]2O)c(=O)n1	-16.8
C[C@H](O)CN(C)C	-13.2
O=C(O)CCCC/C=C(\c1ccccc1)c1cccnc1	-17.1
CC(O)CN(C)C (centres undefined)	-3.25
NC(=O)Oc1ccc(Cc2ccccc2)cc1	-22.5
Cc1cc(=O)c(C(=O)N[C@@H](C(=O)N[C@@H]2C(=O)N3C(C(=O)O)=C(CSc4nnnn4C)CS[C@H]23)c2ccc(O)cc2)c[nH]1	-6.97
CC(O)[C@H]1CC[C@H]2[C@@H]3CC[C@@H]4C[C@@H](O)CC[C@]4(C)[C@H]3CC[C@]12C (some centres undefined)	18.8
NCC[C@H](O)C(=O)N[C@@H]1C[C@H](N)[C@@H](O[C@H]2O[C@H](CN)[C@@H](O)[C@H](O)[C@H]2O)[C@H](O)[C@H]1O[C@H]1O[C@H](CO)[C@@H](O)[C@H](N)[C@H]1O	-4.11
NC(=O)[C@@H]1C[C@]2(NC(=O)NC2=O)c2cc(F)ccc2O1	-17.3
O=C(CCCCCCCCCCCCC1CCCC1)Nc1ccc(S(=O)(=O)c2ccc(NC(=O)CCCCCCCCCCCCC3CCCC3)cc2)cc1	-32.4
C[C@@H](O)[C@H]1C(=O)N2C(C(=O)[O-])=C(SC3Cn4cnc[n+]4C3)[C@H](C)[C@H]12 (some centres undefined)	-6.91
Nc1ncnc2c1ncn2CCOCP(=O)(O)O	-21.5
O=C[C@H](O)[C@@H](O)[C@@H](O)[C@H](O)CO	10.2
COc1ccc(C(=O)c2ccc(C)cc2)c(O)c1	-21.4
COc1cc(S(C)=O)ccc1-c1nc2ncccc2[nH]1 (centres undefined)	-12.6

Tested on: astro (control astrocytes)
Test: as above
Conditions: viability, ATP luminescence, 48 h; series mostly up to 45.9 µM; activity, negative = cell killing: at the top concentration
Procedure, shortened: as §1

SMILES	activity, negative = cell killing	Potency
CC[C@H]1NC(=O)[C@@H](NC(=O)c2ncccc2O)[C@@H](C)OC(=O)[C@H](c2ccccc2)NC(=O)[C@@H]2CC(=O)CCN2C(=O)[C@H](Cc2ccccc2)N(C)C(=O)[C@@H]2CCCN2C1=O	-10.5%	–
CC1CC(O)CC(C)(C)C1 (centres undefined)	-6.07%	–
C[Se]CC[C@H](N)C(=O)O	-13.7%	–
COc1ccc(/C=C/C(=O)O)cc1	-0.302%	–
Cc1ncc(C[n+]2csc(CCOP(=O)(O)OP(=O)(O)O)c2C)c(N)n1	-9.1%	–
CC/C=C\C/C=C\C/C=C\C/C=C\C/C=C\C/C=C\CCC(=O)O	-12.3%	–
CN1C(C(=O)Nc2ccccn2)C(=O)c2sc(Cl)cc2S1(=O)=O (centres undefined)	-21.2%	–
S=C1SCN(Cc2ccccc2)CN1Cc1ccccc1	-14%	–
C=CCN1CCCC1CNC(=O)c1cc(S(N)(=O)=O)cc(OC)c1OC (centres undefined)	-2.39%	–
CCCCCCCCCCCC(=O)OC[C@@H](O)C1OC[C@H](O)[C@H]1O (some centres undefined)	-16.4%	–
Cc1cccc(Nc2ncccc2C(=O)O)c1C	-14.4%	–
O=C(/C=C/c1cccc(F)c1)NC1CC1	-7.2%	–
C=CC[N@@+]12CC[C@@]34c5ccccc5N5/C=C6/[C@H]7C[C@H]8[C@@]9(CC[N@@+]8(CC=C)C/C7=C/CO)c7ccccc7N(/C=C(/[C@@H](C[C@@H]31)/C(=C\CO)C2)[C@H]54)[C@@H]69	-5.53% [at 21.2 µM]	–
O=C(O)COc1ccc(CCNS(=O)(=O)c2ccccc2)s1	-15.7%	–
NC(=O)[C@H]1O[C@@H](O)[C@H](O)[C@@H](O)[C@@H]1O	-3.78%	–
CCc1ncnc2cc(OC)c(OC)cc12	-15.4%	–
CO/N=C(\C(=O)N[C@@H]1C(=O)N2C(C(=O)O)=C(CSC(=O)c3ccco3)CS[C@H]12)c1csc(N)n1	-15.5%	–
CC/C=C\C/C=C\C/C=C\C/C=C\C/C=C\CCCC(=O)O	-12.3%	–
CCOC(=O)[C@H](CS)NCCN[C@@H](CS)C(=O)OCC	-3.7%	–
O=[N+]([O-])O[C@@H]1CO[C@H]2[C@@H]1OC[C@@H]2O	-5.48%	–

SMILES	activity, negative = cell killing	Potency
NC(Cc1ccccc1)C(=O)O (centres undefined)	2.17%	–
CO/N=C(\C(=O)N[C@@H]1C(=O)N2C(C(=O)[O-])=C(C[n+]3ccc(N)n3CCO)CS[C@H]12)c1csc(N)n1	-18.3%	–
C(=C\c1ccncc1)/c1ccccc1	–	inactive
CCCCCCCCCCCCCCCCCCCCCC(=O)Nc1ccn([C@@H]2O[C@H](CO)[C@@H](O)[C@@H]2O)c(=O)n1	-11.4%	–
C[C@H](O)CN(C)C	-20.3%	–
O=C(O)CCCC/C=C(\c1ccccc1)c1cccnc1	-7.16%	–
CC(O)CN(C)C (centres undefined)	0.0943%	–
NC(=O)Oc1ccc(Cc2ccccc2)cc1	-29.6%	–
Cc1cc(=O)c(C(=O)N[C@@H](C(=O)N[C@@H]2C(=O)N3C(C(=O)O)=C(CSc4nnnn4C)CS[C@H]23)c2ccc(O)cc2)c[nH]1	-2.57%	–
CC(O)[C@H]1CC[C@H]2[C@@H]3CC[C@@H]4C[C@@H](O)CC[C@]4(C)[C@H]3CC[C@]12C (some centres undefined)	-16.3%	–
CC(C)(COP(=O)(O)OP(=O)(O)OC[C@H]1O[C@@H](n2cnc3c(N)ncnc32)[C@H](O)[C@@H]1OP(=O)(O)O)C(O)C(=O)NCCC(=O)NCCS (some centres undefined)	-18.9%	–
NCC[C@H](O)C(=O)N[C@@H]1C[C@H](N)[C@@H](O[C@H]2O[C@H](CN)[C@@H](O)[C@H](O)[C@H]2O)[C@H](O)[C@H]1O[C@H]1O[C@H](CO)[C@@H](O)[C@H](N)[C@H]1O	-14.8%	–
NC(=O)[C@@H]1C[C@]2(NC(=O)NC2=O)c2cc(F)ccc2O1	-18.2%	–
O=C(CCCCCCCCCCCCC1CCCC1)Nc1ccc(S(=O)(=O)c2ccc(NC(=O)CCCCCCCCCCCCC3CCCC3)cc2)cc1	-11.5%	–
C[C@@H](O)[C@H]1C(=O)N2C(C(=O)[O-])=C(SC3Cn4cnc[n+]4C3)[C@H](C)[C@H]12 (some centres undefined)	-14.9%	–
Nc1ncnc2c1ncn2CCOCP(=O)(O)O	-3.8%	–
O=C[C@H](O)[C@@H](O)[C@@H](O)[C@H](O)CO	-10.7%	–
COc1ccc(C(=O)c2ccc(C)cc2)c(O)c1	-24.6%	–
COc1cc(S(C)=O)ccc1-c1nc2ncccc2[nH]1 (centres undefined)	-9.61%	–
